# Experimental data: publication PMC7862700, “An all-to-all approach to the identification of sequence-specific readers for epigenetic DNA modifications on cytosine”
# Assays:
# Experiment in all cases: DAPPL (digital affinity profiling via proximity ligation, sequencing); 10 mM Tris-HCl pH 7.5, 50 mM NaCl, 1 mM DTT, 4% glycerol, room temperature, 30 min; GST-TFs on glutathione beads, 16-mer random dsDNA library, 0.1% formaldehyde crosslink after washing; high values mean tight binding
# Settings in all cases: protein: recombinant; tags: N-terminal GST; dsDNA, one strand shown
# ELF3 = molecular target: T1, ELF3 (Homo sapiens, UniProt P78545 1-371)
# T1 sequence: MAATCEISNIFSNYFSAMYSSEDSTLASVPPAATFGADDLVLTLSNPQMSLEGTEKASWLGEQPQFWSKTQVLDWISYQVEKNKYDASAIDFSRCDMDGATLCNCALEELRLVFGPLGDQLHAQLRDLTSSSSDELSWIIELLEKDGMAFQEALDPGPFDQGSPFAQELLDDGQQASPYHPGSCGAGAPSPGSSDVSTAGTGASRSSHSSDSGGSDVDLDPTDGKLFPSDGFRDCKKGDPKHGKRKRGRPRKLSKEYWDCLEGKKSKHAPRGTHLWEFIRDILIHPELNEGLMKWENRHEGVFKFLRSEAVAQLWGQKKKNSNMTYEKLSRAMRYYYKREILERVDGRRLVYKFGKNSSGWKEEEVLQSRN
# Summary of the method: (§1)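 Yeast served to express human transcription factors as GST fusions, which were then captured on glutathione beads and labelled with DNA barcodes. Pooled with a tag-only sample, they were incubated with 200 nmole of a 16-mer random double-stranded DNA library for 30 min at room temperature in Tris/NaCl/DTT/glycerol buffer, washed, crosslinked with 0.1% formaldehyde, ligated by proximity, amplified by PCR and sequenced. Dividing each hexamer's read frequency for a factor by its frequency for the tag-only sample gives the binding signal.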
# ETV3L = molecular target: T2, ETV3L (Homo sapiens, UniProt Q6ZN32 1-361)
# T2 sequence: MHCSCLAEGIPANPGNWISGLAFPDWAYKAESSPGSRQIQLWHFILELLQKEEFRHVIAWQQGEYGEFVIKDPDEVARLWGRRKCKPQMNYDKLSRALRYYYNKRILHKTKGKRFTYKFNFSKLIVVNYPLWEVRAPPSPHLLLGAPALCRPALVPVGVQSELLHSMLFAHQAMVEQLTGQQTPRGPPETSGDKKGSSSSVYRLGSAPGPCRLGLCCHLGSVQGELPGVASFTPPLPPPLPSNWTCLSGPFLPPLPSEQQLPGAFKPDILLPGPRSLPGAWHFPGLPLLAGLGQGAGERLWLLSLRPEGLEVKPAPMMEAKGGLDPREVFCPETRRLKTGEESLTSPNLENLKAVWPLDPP
# Summary of the method: as §1
# EHF = molecular target: T3, EHF (Homo sapiens, UniProt Q9NZC4 1-300)
# T3 sequence: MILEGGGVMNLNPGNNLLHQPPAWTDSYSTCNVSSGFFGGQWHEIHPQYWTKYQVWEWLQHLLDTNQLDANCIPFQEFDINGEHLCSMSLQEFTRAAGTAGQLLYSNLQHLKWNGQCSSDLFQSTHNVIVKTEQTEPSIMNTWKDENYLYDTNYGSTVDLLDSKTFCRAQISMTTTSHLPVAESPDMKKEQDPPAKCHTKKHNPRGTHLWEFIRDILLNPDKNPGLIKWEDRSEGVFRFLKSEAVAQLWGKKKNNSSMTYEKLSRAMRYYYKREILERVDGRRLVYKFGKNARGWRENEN
# Summary of the method: as §1
# ELK3 = molecular target: T4, ELK3 (Homo sapiens, UniProt P41970 1-407)
# T4 sequence: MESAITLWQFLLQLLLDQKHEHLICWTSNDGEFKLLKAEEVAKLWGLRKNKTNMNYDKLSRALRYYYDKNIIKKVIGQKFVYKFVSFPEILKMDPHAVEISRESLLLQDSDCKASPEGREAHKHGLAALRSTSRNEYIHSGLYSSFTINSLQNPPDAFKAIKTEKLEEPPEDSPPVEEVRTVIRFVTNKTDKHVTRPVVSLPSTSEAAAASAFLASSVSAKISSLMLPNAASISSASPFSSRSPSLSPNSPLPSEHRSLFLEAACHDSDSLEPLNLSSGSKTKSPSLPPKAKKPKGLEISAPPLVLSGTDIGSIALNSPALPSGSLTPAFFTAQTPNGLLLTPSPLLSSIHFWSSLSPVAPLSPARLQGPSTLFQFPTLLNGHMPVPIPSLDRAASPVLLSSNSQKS
# Summary of the method: as §1
# ETV3 = molecular target: T5, ETV3 (Homo sapiens, UniProt P41162-2 1-143)
# T5 sequence: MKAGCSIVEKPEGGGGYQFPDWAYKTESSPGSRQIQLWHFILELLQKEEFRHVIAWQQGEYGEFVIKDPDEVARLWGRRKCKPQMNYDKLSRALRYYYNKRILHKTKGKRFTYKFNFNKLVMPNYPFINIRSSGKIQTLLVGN
# Summary of the method: as §1
# ETS2 = molecular target: T6, ETS2 (Homo sapiens, UniProt P15036 1-469)
# T6 sequence: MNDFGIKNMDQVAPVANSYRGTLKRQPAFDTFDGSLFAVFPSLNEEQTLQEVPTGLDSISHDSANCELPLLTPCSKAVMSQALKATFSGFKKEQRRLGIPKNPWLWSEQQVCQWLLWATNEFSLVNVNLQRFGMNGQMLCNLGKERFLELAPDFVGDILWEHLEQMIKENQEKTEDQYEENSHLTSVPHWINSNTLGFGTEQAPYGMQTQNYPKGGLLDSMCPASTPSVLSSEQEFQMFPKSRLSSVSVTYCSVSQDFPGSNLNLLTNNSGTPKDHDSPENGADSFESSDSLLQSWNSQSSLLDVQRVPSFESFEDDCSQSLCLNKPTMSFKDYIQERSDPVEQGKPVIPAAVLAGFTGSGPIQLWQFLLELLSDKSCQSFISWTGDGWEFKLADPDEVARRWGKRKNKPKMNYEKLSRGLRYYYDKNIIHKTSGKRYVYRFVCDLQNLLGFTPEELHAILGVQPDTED
# Summary of the method: as §1
# SPDEF = molecular target: T7, SPDEF (Homo sapiens, UniProt O95238 1-335)
# T7 sequence: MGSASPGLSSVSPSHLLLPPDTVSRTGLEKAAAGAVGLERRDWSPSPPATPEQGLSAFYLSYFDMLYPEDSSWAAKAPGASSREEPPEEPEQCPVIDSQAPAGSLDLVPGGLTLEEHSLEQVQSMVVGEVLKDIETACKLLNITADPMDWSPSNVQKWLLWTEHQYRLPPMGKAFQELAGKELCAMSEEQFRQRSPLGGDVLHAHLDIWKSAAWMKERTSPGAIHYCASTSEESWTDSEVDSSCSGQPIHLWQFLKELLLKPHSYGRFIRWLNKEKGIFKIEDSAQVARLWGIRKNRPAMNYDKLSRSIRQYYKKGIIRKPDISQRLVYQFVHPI
# Summary of the method: as §1
# ELF5 = molecular target: T8, ELF5 (Homo sapiens, UniProt Q9UKW6-2 1-255)
# T8 sequence: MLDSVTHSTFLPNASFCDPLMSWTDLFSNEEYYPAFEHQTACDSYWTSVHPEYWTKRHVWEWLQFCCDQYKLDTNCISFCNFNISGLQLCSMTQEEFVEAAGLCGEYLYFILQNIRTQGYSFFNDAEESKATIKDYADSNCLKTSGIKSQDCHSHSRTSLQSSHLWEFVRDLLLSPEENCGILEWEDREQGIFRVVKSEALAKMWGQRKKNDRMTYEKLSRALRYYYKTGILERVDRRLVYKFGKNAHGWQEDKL
# Summary of the method: as §1
# SPI1 = SPI1 (Homo sapiens, UniProt P17947 1-270)
# Summary of the method: as §1
# CRX = CRX (Homo sapiens, UniProt O43186 1-299)
# CRX, sequence (O43186 whole entry): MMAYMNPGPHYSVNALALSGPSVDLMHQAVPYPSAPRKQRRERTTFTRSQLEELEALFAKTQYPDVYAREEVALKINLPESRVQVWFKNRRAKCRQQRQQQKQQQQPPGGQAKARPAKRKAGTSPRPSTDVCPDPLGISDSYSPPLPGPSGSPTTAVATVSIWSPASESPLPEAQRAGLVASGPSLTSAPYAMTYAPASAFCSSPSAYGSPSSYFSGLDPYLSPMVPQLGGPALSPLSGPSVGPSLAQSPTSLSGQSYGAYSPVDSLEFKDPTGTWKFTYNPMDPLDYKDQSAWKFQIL
# Summary of the method: as §1
# ERF = molecular target: T9, ERF (Homo sapiens, UniProt P50548 1-548)
# T9 sequence: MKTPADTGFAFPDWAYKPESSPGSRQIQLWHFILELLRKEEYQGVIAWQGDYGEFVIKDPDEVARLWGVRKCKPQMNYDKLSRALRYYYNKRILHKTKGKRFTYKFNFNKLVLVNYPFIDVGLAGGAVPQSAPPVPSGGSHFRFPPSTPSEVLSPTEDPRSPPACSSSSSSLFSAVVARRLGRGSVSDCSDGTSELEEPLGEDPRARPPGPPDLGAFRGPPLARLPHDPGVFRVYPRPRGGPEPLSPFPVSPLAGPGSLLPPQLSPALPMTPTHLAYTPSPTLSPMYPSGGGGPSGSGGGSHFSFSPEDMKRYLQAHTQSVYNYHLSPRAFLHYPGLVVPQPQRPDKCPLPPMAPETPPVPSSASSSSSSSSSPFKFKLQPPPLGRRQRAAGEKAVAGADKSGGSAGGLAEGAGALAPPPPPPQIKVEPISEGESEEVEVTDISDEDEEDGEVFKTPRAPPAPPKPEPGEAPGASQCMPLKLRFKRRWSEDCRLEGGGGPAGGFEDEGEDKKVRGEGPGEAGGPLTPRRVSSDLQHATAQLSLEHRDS
# Summary of the method: as §1
# GABPA = molecular target: T10, GABPA (Homo sapiens, UniProt Q06546 1-454)
# T10 sequence: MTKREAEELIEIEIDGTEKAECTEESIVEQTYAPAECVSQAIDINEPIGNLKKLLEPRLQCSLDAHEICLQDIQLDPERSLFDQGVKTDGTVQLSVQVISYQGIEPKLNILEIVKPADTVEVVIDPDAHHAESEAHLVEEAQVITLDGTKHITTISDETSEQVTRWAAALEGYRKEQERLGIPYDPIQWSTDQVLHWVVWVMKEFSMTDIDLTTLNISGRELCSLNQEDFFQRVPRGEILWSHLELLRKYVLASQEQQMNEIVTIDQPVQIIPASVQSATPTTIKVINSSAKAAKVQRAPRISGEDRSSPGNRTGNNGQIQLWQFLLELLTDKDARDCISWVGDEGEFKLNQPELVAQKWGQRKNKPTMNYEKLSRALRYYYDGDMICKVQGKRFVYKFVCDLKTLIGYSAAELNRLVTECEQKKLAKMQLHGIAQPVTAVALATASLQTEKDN
# Summary of the method: as §1
# SPIB = SPIB (Homo sapiens, UniProt Q01892 1-262)
# SPIB, sequence (Q01892 whole entry): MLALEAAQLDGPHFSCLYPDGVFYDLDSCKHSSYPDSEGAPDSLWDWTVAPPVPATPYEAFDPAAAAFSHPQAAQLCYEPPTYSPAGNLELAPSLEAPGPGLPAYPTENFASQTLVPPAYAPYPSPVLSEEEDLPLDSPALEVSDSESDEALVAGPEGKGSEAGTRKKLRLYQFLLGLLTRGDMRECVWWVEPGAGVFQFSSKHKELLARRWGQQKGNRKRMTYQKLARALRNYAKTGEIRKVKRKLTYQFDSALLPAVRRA
# Summary of the method: as §1
# ETV6 = ETV6 (Homo sapiens, UniProt P41212 1-452)
# ETV6, sequence (P41212 whole entry): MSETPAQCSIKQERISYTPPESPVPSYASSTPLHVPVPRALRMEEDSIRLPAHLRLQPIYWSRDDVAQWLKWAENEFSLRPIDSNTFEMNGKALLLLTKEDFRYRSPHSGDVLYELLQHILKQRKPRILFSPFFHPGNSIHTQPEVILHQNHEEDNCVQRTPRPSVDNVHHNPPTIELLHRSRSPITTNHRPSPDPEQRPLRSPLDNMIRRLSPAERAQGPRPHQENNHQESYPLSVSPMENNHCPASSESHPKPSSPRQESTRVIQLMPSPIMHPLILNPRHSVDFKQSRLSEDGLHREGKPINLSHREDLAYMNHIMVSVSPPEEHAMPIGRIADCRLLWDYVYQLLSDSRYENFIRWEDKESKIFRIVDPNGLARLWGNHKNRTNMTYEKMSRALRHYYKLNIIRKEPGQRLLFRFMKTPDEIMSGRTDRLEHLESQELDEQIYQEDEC
# Summary of the method: as §1
sequence,measurement,setting,value
TGACAG,binding signal,ELF3,"1.09 fold enrichment (6-mer frequency, TF over GST control)"
same,binding signal,ETV3L,"1 fold enrichment (6-mer frequency, TF over GST control)"
CAACAG,binding signal,EHF,"1 fold enrichment (6-mer frequency, TF over GST control)"
same,binding signal,ELK3,"1.01 fold enrichment (6-mer frequency, TF over GST control)"
same,binding signal,ELF3,"1.03 fold enrichment (6-mer frequency, TF over GST control)"
same,binding signal,ETV3,"1.02 fold enrichment (6-mer frequency, TF over GST control)"
CGCGGA,binding signal,ELF3,"1.07 fold enrichment (6-mer frequency, TF over GST control)"
same,binding signal,ETS2,"1 fold enrichment (6-mer frequency, TF over GST control)"
same,binding signal,SPDEF,"1.03 fold enrichment (6-mer frequency, TF over GST control)"
same,binding signal,ELF5,"1.03 fold enrichment (6-mer frequency, TF over GST control)"
same,binding signal,ETV3,"1.01 fold enrichment (6-mer frequency, TF over GST control)"
AGTCTT,binding signal,SPI1,"1.03 fold enrichment (6-mer frequency, TF over GST control)"
same,binding signal,CRX,"1.02 fold enrichment (6-mer frequency, TF over GST control)"
same,binding signal,ERF,"1.01 fold enrichment (6-mer frequency, TF over GST control)"
same,binding signal,ELF5,"1.08 fold enrichment (6-mer frequency, TF over GST control)"
CCAAAG,binding signal,GABPA,"1.01 fold enrichment (6-mer frequency, TF over GST control)"
same,binding signal,SPIB,"1.01 fold enrichment (6-mer frequency, TF over GST control)"
same,binding signal,CRX,"1.05 fold enrichment (6-mer frequency, TF over GST control)"
GTCTGC,binding signal,GABPA,"1.01 fold enrichment (6-mer frequency, TF over GST control)"
TAGCCG,binding signal,CRX,"1.05 fold enrichment (6-mer frequency, TF over GST control)"
AGTACG,binding signal,SPI1,"1.02 fold enrichment (6-mer frequency, TF over GST control)"
same,binding signal,ELF3,"1.01 fold enrichment (6-mer frequency, TF over GST control)"
same,binding signal,ETV6,"1.03 fold enrichment (6-mer frequency, TF over GST control)"
